Drawing on ChEMBL document CHEMBL3433997, “St. Jude Leishmania screening dataset” (2016), this text covers inhibition for 40 compounds.

Structures are written as SMILES. Several values for one entry are separate records, joined by “and”; a condition that tells them apart may be missing. Equal entries are not always repeated.

The experiment concerns the target Glucose transporter (Leishmania mexicana) (UniProt O61059). The experiment is described as follows: ST_JUDE_LEISH: Cytotoxicity at 2uM final concentration against transgenic Leishmania Mexicana promastigotes LmGT2 that are glucose transport deficient and complemented with the L. Mexicana glucose transporter 2. Activity is measured by DNA content using SYBR green in vitro. The experiment is classed as functional.
What is called inhibition is the drop in the measured response relative to a control, in per cent. Take `Cc1c(CNCCCNc2cc(=O)c3ccccc3[nH]2)sc(C(F)F)c1Br`: the inhibition was -1.09%.
To `CC(C)[C@H](NC(=O)c1c(CN2CCC(N3CCCCC3)CC2)c(-c2ccccc2)nc2cc(O)ccc12)c1ccccc1` belongs 0.91%.
In the case of `COc1cc(Cc2cnc(N)nc2N)cc(OCCCC(=O)O)c1OC` it was 1.78%.
To `COc1ccc(NC(=O)Nc2ccc(-c3ccccc3)cc2)cc1Cn1nc(Cl)c(N2CCCNCC2)cc1=O` belongs 0.02%.
With `Cc1nc2ccc3nc(NC(=O)c4ccno4)sc3c2s1`, the inhibition is -1.31%.
In the case of `Nc1nc(O)c2c(n1)CCc1c(Br)cccc1-2` it was -1.14%; in that of `CC(C)CCNC(=O)c1cnc2c(O)cccc2c1Nc1cccc(NC(=O)c2ccc(F)cc2)c1`, 0.01%.
Turning to `CCC(=O)Nc1nnc(Cc2ccc(OC)c(OC)c2)s1`, the inhibition turned out to be 6.69%.
In the case of `O=C(NCCN1CCCC1)c1ccc(-c2cccc(-c3nc4cc(F)ccc4[nH]3)c2)cc1` it was -0.53%; in that of `CC1(C)N=C(N)N=C(Nc2ccc(F)c(F)c2)N1`, -0.02%; in that of `COc1ccc(C2CC(=O)C3=C(C2)NC(C)=C(C(=O)OC(C)C)C3c2ccc(O)cc2)cc1OC` (stereo not given), 5.45%.
With `O=C(Nc1ccc2c(c1)CN(Cc1ccc(N3CCCC3)o1)CCC2)c1ccoc1`, the inhibition was 2.73%.
Take `COCCCNc1sc(S(=O)(=O)c2ccccc2)nc1S(=O)(=O)c1ccc(C)cc1`: the inhibition worked out at 1.51%.
To `CCNC(=O)Nc1cccc(-c2ccc(-c3nc4cccc(C)c4[nH]3)s2)c1` belongs 0.03%; to `COc1cccc(C(=O)NCc2cccs2)c1Oc1ccccc1`, 11%.
In the case of `CC1=C(C(=O)OCCOCc2ccccc2)C(c2ccccc2C(F)(F)F)C(C(=O)OCCOCc2ccccc2)=C(C)N1` it was -2.95%; in that of `CCCCOc1ccc(C(=O)C(CCC(CNC(C)(C)C)C(=O)c2ccc(OCCCC)cc2)CNC(C)(C)C)cc1` (stereo not given), 31.8%.
To `COc1ccc2nccc([C@@H](O)CN3CCC(NCc4nc5c(cc4Cl)SCC(=O)N5)C(F)C3)c2c1` (stereo not given in full) belongs 1.15% and 6.72%; to `CN(C)c1ccc(C=Cc2nc(=O)c3ccccc3o2)cc1`, 0.74%; to `NCCNc1ccc([N+](=O)[O-])cc1C(=O)Nc1cccc(C(F)(F)F)c1`, 3.98%.
Turning to `Cc1cc(OCCCN2CCC(NS(=O)(=O)c3cccc(Br)c3)C2)c2ccccc2n1` (stereo not given), the inhibition turned out to be 1.56%.
To `COc1ccc2nccc([C@@H](O)CN3CCC(NCc4cc5cccc6c5n(c4=O)CCC6)CC3)c2c1` belongs 2.27%; to `Cc1cccc2nc(-c3ccc(-c4cccc(NC(=O)CN5CCN(C)CC5)c4)s3)[nH]c12`, 2.66%.
Consider `CNc1ccc(CNCc2ccc(-c3ccc(-c4nc5cc(F)ccc5[nH]4)cc3)cc2)cc1`, for which the inhibition was -0.33%.
`CCN(CC)CCCN(C(=O)Nc1ccc(C#N)cc1)c1nc(-c2ccc(F)cc2)cs1`: the inhibition is -0.41%.
To `Cc1cc(CN2CC[C@H](NC(=O)c3ccc(Cl)c(Cl)c3)C2)ccc1OCCN1CCCC1` belongs -2.1%; to `COc1ccc(-n2ccnc2)cc1CNC1CCN(CC2Cn3c(=O)ccc4ccc(F)c2c43)CC1` (stereo not given), 5.24%; to `Cc1cc(CN2CC[C@H](NC(=O)c3ccc(Cl)c(Cl)c3)C2)ccc1OC1CCN(Cc2ccccc2)CC1`, 8.04%.
Consider `CC(C)c1cc(C(=O)N[C@@H](Cc2ccccc2)[C@H](O)CNC2CCCCC2)cc(N2CCCC2=O)c1`, for which the inhibition was 2.18%.
On to `Cc1cccc2nc(-c3cccc(-c4ccc(NC(=O)Nc5cccc(C#N)c5)cc4)c3)[nH]c12`, for which the inhibition was -1.2%.
To `CC1(C)N=C(N)N=C(N)N1c1cc(Cl)c(Cl)cc1Cl` belongs -3.01%.
In the case of `O=C(c1c(-c2[nH]c3ccccc3c2C(=O)C(F)(F)F)[nH]c2ccccc12)C(F)(F)F` it was -1.45%.
Turning to `Cc1c(CN2CCC(N3CCC(C(=O)NC4CC4)CC3)CC2)[nH]c2c(Cl)cccc12`, the inhibition stood at 9.75%.
For `Cc1cc(=NN=Cc2ccccn2)c2cc(C(F)(F)F)ccc2[nH]1`, the inhibition was -1.17%.
In the case of `CC(C)N1CCN(CCCCNc2c3ccccc3nc3ccccc23)CC1` it was 22.3%.
In the case of `CC(=O)Nc1nc(C(=O)Nc2ccc(-c3cccc(-c4nc5ccccc5[nH]4)c3)cc2)cs1` it was 0.42%; in that of `Cc1cccc2nc(-c3ccc(-c4cccc(CN5CCN(CCO)CC5)c4)cc3)[nH]c12`, 4.22%.
For `O=C(/C=C/c1ccc(Cl)c(Cl)c1)NCCCCCN1CCC(NC(=O)Nc2ccc(Cl)cc2Cl)CC1`, the inhibition is -2.38%.
In the case of `Cc1nnsc1C(=O)Nc1ccc(-c2cccc(-c3nc4cc(C(F)(F)F)ccc4[nH]3)c2)cc1` it was 4.55%; in that of `O=C(/C=C/c1ccc2ccccc2c1)NCC1(c2ccc(-c3ccccc3)cc2)CCOCC1`, 3.08%.
